According to the supplement of paper PMC6555819:

Key:
Test in all cases: PBM binding z-score (relative to random genomic background probes); higher = stronger binding; sequences stand for … in GC…GCGATTGACAGCGTAGAATGAAGG
[1] = test system: FXR:RXRa (NR concentration 270 nM, RXRa partner concentration 90 nM)
Outline: (§1)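 The probes on custom Agilent 4×180K protein-binding microarrays were double-stranded, with 34-nt variable regions bearing direct-repeat seeds, single-nucleotide variants, half-site ablations and random human genomic background sequences. Incubation lasted 1 h with ligand-free nuclear receptor dimers in PBS pH 7.4, 2% milk, 0.02% Triton X-100, 1 mM DTT, 0.2 mg/mL BSA and 0.4 mg/ml salmon testes DNA. Antibodies against each partner (one per run) detected bound dimers, and fluorescence scans were regression-normalized. Binding z-scores take the random background probes as reference.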

[2] = test system: LXRa:RXRa (NR concentration 270 nM, RXRa partner concentration 90 nM)
Outline: as §1

[3] = test system: LXRa homodimer (NR concentration 270 nM)
Outline: as §1

[4] = test system: LXRb:RXRa (NR concentration 270 nM, RXRa partner concentration 90 nM)
Outline: as §1

[5] = test system: LXRb homodimer (NR concentration 270 nM)
Outline: as §1

[6] = test system: PPARa:RXRa (NR concentration 270 nM, RXRa partner concentration 90 nM)
Outline: as §1

[7] = test system: PPARg:RXRa (NR concentration 180 nM, RXRa partner concentration 90 nM)
Outline: as §1

[8] = test system: PPARg:RXRa 270nM:90nM, anti-RXR (NR concentration 270 nM, RXRa partner concentration 90 nM)
Outline: as §1

[9] = test system: PPARg:RXRa 30nM:10nM, anti-RXR (NR concentration 30 nM, RXRa partner concentration 10 nM)
Outline: as §1

[10] = test system: PPARg:RXRa 90nM:30nM, anti-RXR (NR concentration 90 nM, RXRa partner concentration 30 nM)
Outline: as §1

Row | Sequence | PBM binding z-score [1] | PBM binding z-score [2] | PBM binding z-score [3] | PBM binding z-score [4] | PBM binding z-score [5] | PBM binding z-score [6] | PBM binding z-score [7] | PBM binding z-score [8] | PBM binding z-score [9] | PBM binding z-score [10]
1 | CAAACTAGGTCAAACGTCAAAGTCGAGCCAACCA | 5.56 | 4.17 | 1.04 | 3.16 | 1.12 | 6.14 | 10.8 | 9.01 | 8.48 | 9.75
2 | CCTACGGGGCCATTCAGAGGTCATTGATCATATG | 3.56 | 4.88 | 6.49 | 4.17 | 0.225 | 3.62 | 1.16 | 2.21 | 0.193 | 1.32
3 | CCGACTGGGGCAAGGTAACCATAACGCACAGCCA | -0.249 | -0.173 | -0.437 | -0.227 | -0.817 | 0.552 | 1.47 | 1.14 | -0.222 | 0.712
4 | ATCTCTCGGTAAGACTCAGTTCAGTGAAGAACGC | 0.549 | 0.674 | 0.845 | 0.602 | 1.47 | 0.3 | -0.175 | 0.19 | 0.114 | 0.251
5 | ATCGAAAGGTCTACGAGGTGAGTATACACCGTTT | 0.287 | 0.343 | -0.515 | 0.353 | -0.0521 | 1.03 | 0.797 | 0.573 | 0.114 | 0.523
6 | CCTCCAAGGTCAGCAGGTCAGTGAAAGCGACGTG | 5.51 | 3.58 | 0.385 | 2.93 | 0.111 | 4.67 | 4.14 | 4.24 | 1.49 | 2.93
7 | GCTAGCAGGCCATTTCGGTCACTCAATGACGGGC | -0.325 | -0.482 | -0.0904 | -0.799 | -0.792 | -0.343 | 0.224 | -0.461 | -0.633 | -0.697
8 | TTACCAAGGTGAAGGTTGTTGATCCCTCTGTAGA | 0.965 | 0.801 | -0.298 | 0.622 | -0.706 | 1.61 | 1.21 | 2.25 | 1.07 | 1.96
9 | ACTATTAGTTGACTTAGGTCAACCGATACGACGC | 1.69 | 2.25 | 1.71 | 2.39 | 1.28 | 2.29 | 1.35 | 1.35 | 0.53 | 0.993
10 | ACTATTAGTTAACTTAGGGCAACCGATACGACGC | 0.0468 | 1.21 | 0.294 | 0.256 | 0.392 | 0.281 | 1 | 0.361 | 0.616 | 0.282
11 | TACACAGGGTCAAAGGCCAGAGTACGAATGTCGA | 6.94 | 5.94 | 1.96 | 4.44 | 1.69 | 5.95 | 7.46 | 7.03 | 4.73 | 6.42
12 | CCTAGTTGGTCAAGGCCACACACGCTATAGGTAC | 0.421 | 0.312 | 0.477 | 0.547 | 0.294 | 0.252 | 0.917 | 0.608 | -0.0145 | 0.142
13 | ATACCAAGGTGATCGTGATGTCGTTGATACTAAC | 0.333 | 0.0372 | 0.013 | 0.116 | -0.0295 | 0.0573 | 0.279 | 0.281 | 0.217 | 0.0356
14 | ATACCAAGGTGATCGCGAGGTCGTTGATACTAAC | 1.6 | 0.914 | 0.243 | 1.06 | -0.19 | 1.62 | 0.486 | 0.381 | -0.106 | 0.108
15 | AATACAGGGTCATCGTAGTCCAGAGTACGCACAG | 7.48 | 6.18 | 2.88 | 4.83 | 1.9 | 6.32 | 7.13 | 6.38 | 2.86 | 4.99
16 | CCGAGCAGGTTATGGGGCATTCAGGCAACGGTGA | 0.101 | 0.177 | -0.511 | 0.325 | -0.148 | 1.45 | 0.617 | 1.24 | -0.414 | 0.762
17 | CCTTACGGGTCAAGGTTAAAGCACGGGTGGTACG | 5.62 | 3.83 | 0.272 | 3.14 | 0.0143 | 5.08 | 5.05 | 5.34 | 2.38 | 4.5
18 | ACTAGCAGGCCAAGGGTCACTCCAGATTAGTCCG | 2.22 | 2.79 | 0.477 | 2.39 | -0.313 | 4 | 7.89 | 7.08 | 5.52 | 7.48
19 | CGAACTAGGTTATCCAGGACAGTGAATACATTGA | 0.556 | 0.403 | 0.239 | 0.204 | -0.168 | 2.31 | 2.82 | 2.24 | 0.585 | 1.4
